Whole data set: some 68,000 sequences, median “fluorescence intensity (a.u.)” near 9,100, cut for the highest 2% near 16,000. The list comes from a sample in which the highest values are over-represented; it also holds similar and randomly drawn sequences.

In this test the target is OsWRKY34 (Oryza sativa, UniProt Q0JBA9 1-250). Briefly: protein-binding microarray (RPBM); PBS, 2% BSA, 51.3 ng/ul salmon testes DNA, 50 uM zinc acetate, 200 nM TF, 25 C, 1 h; high values mean tight binding. As to conditions: protein: recombinant; tags: N-terminal polyhistidine and DsRed monomer fusion (pET32a); label: CyDye5-dUTP incorporated in the synthesized complementary strand; 3' TTTTT single-stranded linker to array surface; dsDNA, one strand shown. Summed up: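 The binding signal for each feature is its fluorescence intensity in arbitrary units. An Axon 4000B scanner was used to read a custom Agilent array that had been made double-stranded with Cy5-dUTP primer extension, blocked with 2% BSA, incubated at 25 °C for 1 h with 200 nM protein in PBS, 2% BSA, salmon testes DNA and 50 µM zinc acetate, and washed. The protein was an N-terminal polyhistidine–DsRed transcription factor fusion from E. coli BL21-CodonPlus, purified on Ni–NTA.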
Chain of OsWRKY34 (Q0JBA9 entry or part of it): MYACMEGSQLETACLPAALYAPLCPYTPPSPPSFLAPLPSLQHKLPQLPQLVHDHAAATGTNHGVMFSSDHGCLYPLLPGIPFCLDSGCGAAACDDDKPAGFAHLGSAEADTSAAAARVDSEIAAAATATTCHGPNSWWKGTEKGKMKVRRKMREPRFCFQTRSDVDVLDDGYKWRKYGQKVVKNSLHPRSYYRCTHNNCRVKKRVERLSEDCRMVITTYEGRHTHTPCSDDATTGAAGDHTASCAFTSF
Turning to “AGTAGTCCTTCAAGCTCCAATCATATACCCCTGATACTAACGGAGTCACCTAGTGCAG”, the binding signal is 8300 fluorescence intensity (a.u.).
With “AATGTTTGACGCCGTTGACTTTTTTAAACATGTTTGACCACGGAGTCACCTAGTGCAG”, the binding signal is 42500 fluorescence intensity (a.u.).
The figure for “GCCGCCGCCTCGCTCCCCATGGCGTCCGTACACTCCGGCGCGGAGTCACCTAGTGCAG” is 10300 fluorescence intensity (a.u.); for “CCTCCTTTGTTCTTGCTCCTCTTTGCACGCAAAGAATCGGCGGAGTCACCTAGTGCAG” it is 9110 fluorescence intensity (a.u.); for “AACGATTTGCATGTCATACAGATACATCACATTTCTTTCTCGGAGTCACCTAGTGCAG” it is 8520 fluorescence intensity (a.u.).
The figure for “CCTTGGCAGTGGGGCGGAGGGGCGGTGTCGGTGCTGGCGGCGGAGTCACCTAGTGCAG” is 13800 fluorescence intensity (a.u.); for “ATCTGTTATGTTTGCCCTGTCATTGGTTCTGCTAATCAATCGGAGTCACCTAGTGCAG” it is 9160 fluorescence intensity (a.u.); for “TGGGTTTTACGGTTTTACCCTCTCGGGCTTGAGGGGAGAGCGGAGTCACCTAGTGCAG” it is 47600 fluorescence intensity (a.u.).
Regarding “GTTTTGACTTTTTTTTCTAATAAAATTTCTTTTATGTTTGCGGAGTCACCTAGTGCAG”, the binding signal is 18600 fluorescence intensity (a.u.).
As to “TTTCCGTTCCTTTCTTTCCTTCTCGCGTTTGCGTGGTGGGCGGAGTCACCTAGTGCAG”, the binding signal is 10500 fluorescence intensity (a.u.).
As for “CGTCTCGTTTCTCATCTCAAAATTTCGCGCCTCGTCGCCGCGGAGTCACCTAGTGCAG”, the binding signal was 8640 fluorescence intensity (a.u.).
The figure for “TGCACAAAGGTTATGCGATATCGACGGTATATTTCCACAACGGAGTCACCTAGTGCAG” is 9520 fluorescence intensity (a.u.).
The figure for “GGCGGTGGGTGGGTGGAGCCGTGGAGGGATGGAGGGAGGGCGGAGTCACCTAGTGCAG” is 37900 fluorescence intensity (a.u.); for “CTCCCTCCATCCCAAAATGTTTGACGCCGTTGACTTTTTACGGAGTCACCTAGTGCAG” it is 15900 fluorescence intensity (a.u.).
The figure for “TAACTTAACGTGATTTTCCTGTATGGACCTTAATTATGTTCGGAGTCACCTAGTGCAG” is 8580 fluorescence intensity (a.u.).
With “TGGAGTGGAGTTTCGATAGGTGTGGCGGGGAGGGAGGGAGCGGAGTCACCTAGTGCAG”, the binding signal is 19800 fluorescence intensity (a.u.).
Then “ATATATGTTCTCTTAGTGTCTTTATTTTTAATATTTTTAACGGAGTCACCTAGTGCAG”, with 8530 fluorescence intensity (a.u.).
Regarding “AAACAGTTTGACTTTGACTAAAGTTAAAACGTCTTATAACCGGAGTCACCTAGTGCAG”, the binding signal is 10900 fluorescence intensity (a.u.).
The figure for “GCGGTGGCGGTTGGGGTGGCGAGTGGGGAGGAGGAGGCGGCGGAGTCACCTAGTGCAG” is 18900 fluorescence intensity (a.u.).
As for “CTAAAAGTCAATCCACGCCACCATCGATCTCTCTATCCAACGGAGTCACCTAGTGCAG”, the binding signal was 9440 fluorescence intensity (a.u.).
The figure for “ATCCTATATTTGTTGCAGTTCATTCATTTCATCACCAGTTCGGAGTCACCTAGTGCAG” is 8840 fluorescence intensity (a.u.); for “TTCCAACTACCTAGCTCAGCTTAGTCTCTGGTTGACCATTCGGAGTCACCTAGTGCAG” it is 8450 fluorescence intensity (a.u.).
The figure for “TCATCCGGTGCCTGTTGTCTCTTTCTTCTCTCTCACATACCGGAGTCACCTAGTGCAG” is 16600 fluorescence intensity (a.u.).
Then “TTTTTCGTTTCCTTTCCGTGTTCTTTTTTTTTTCTTCCATCGGAGTCACCTAGTGCAG”, with 10100 fluorescence intensity (a.u.); and “ATGTTGATATTGTGGTTGGTTGTGGGCATGTTACATTTTCCGGAGTCACCTAGTGCAG”, with 11500 fluorescence intensity (a.u.); and “AGGTTGCCAGCGTGTGGGGTGGGTTATTTTCGTGTGCGGGCGGAGTCACCTAGTGCAG”, with 11100 fluorescence intensity (a.u.).
Regarding “GTGGTCCAATCACCCTTTGACCCTTCGCCTCCGTGGCGCCCGGAGTCACCTAGTGCAG”, the binding signal is 8500 fluorescence intensity (a.u.).
Then “GCCCTACTCTACCCCTAGCCCTCCGCGCGGCTGCCGTCGACGGAGTCACCTAGTGCAG”, with 8970 fluorescence intensity (a.u.); and “TGCCATCTCCTTCGCCATTGGAGCTCACCACACACTCGCTCGGAGTCACCTAGTGCAG”, with 9660 fluorescence intensity (a.u.).
The figure for “TGCGTGGGTCCCAACTCCGGCCGTCTTCCGCCGTTGGATCCGGAGTCACCTAGTGCAG” is 8940 fluorescence intensity (a.u.); for “TTGGCGAGCGAGCTGTGTGGTGGTGGTGGTGGGTGAGTGGCGGAGTCACCTAGTGCAG” it is 13600 fluorescence intensity (a.u.); for “GTTTTTTTTTTTTGGCGCAGGGAGTGGTGGCGTGGTGTGTCGGAGTCACCTAGTGCAG” it is 8170 fluorescence intensity (a.u.).
Then “ACCACCACCACCACCGCCCGCCAAGCGCGGCCCGCCCGACCGGAGTCACCTAGTGCAG”, with 8720 fluorescence intensity (a.u.); and “TTTTTCGCACGTTCTCTTTCGCCCTGTTTTTTTTGAAAGACGGAGTCACCTAGTGCAG”, with 13300 fluorescence intensity (a.u.); and “AACGGTTGCAGCTCTAATTGAGGGCTTTGTTTAGTTCATGCGGAGTCACCTAGTGCAG”, with 8640 fluorescence intensity (a.u.).
For “AATGTATGACGCCGTTGACTTTTTGCCCAACGTTTGACCACGGAGTCACCTAGTGCAG”, the binding signal is 38700 fluorescence intensity (a.u.).
The figure for “TTTCTCTTTGCACCCTAGCCTCATGTTCTTCTTCTTCCTCCGGAGTCACCTAGTGCAG” is 8680 fluorescence intensity (a.u.); for “CCACCAATCCACCACCGCCACGCCACTTCACCCTTGTTTTCGGAGTCACCTAGTGCAG” it is 9810 fluorescence intensity (a.u.); for “CGGCGGGCGGGAGGGCGGCGTTGATTTCGTTGGGGTTTGCCGGAGTCACCTAGTGCAG” it is 19100 fluorescence intensity (a.u.).
On to “ACTTTTGGTGGACCTTGGTTGTTTGGTCTGTTTCTCTCAGCGGAGTCACCTAGTGCAG”, for which the binding signal was 8680 fluorescence intensity (a.u.).
On to “GCGGTGGAGGCGGTGGCGGTGGTGGCGGTGGTGGAGGATGCGGAGTCACCTAGTGCAG”, for which the binding signal is 21200 fluorescence intensity (a.u.).
On to “GGGATTTCATATATCTGGTTTTGCGGTTGGGGACGATTTTCGGAGTCACCTAGTGCAG”, for which the binding signal is 12300 fluorescence intensity (a.u.).
